# VP16 counter – inhibits Gal4-VP16 luciferase reporter, ROR gamma counter-screen; actives 3.5% (n = 310,000); AID 2546; Potency, µM (highest dose often 53.6 µM), for inactives: at the top dose activity, negative = inhibition, usual class: inhibitors; Drosophila S2 Gal4-VP16 UAS-luciferase, luminescence, 20 h;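 further: Gal4-VP16 expression switched on by copper sulfate through the metallothionein promoter; nearly all actives have a fitted effect of over 50% in size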
# ALOX12 inh – ALOX12 (human) lipoxygenase inhibition. P18054. purified 12hLO, xylenol orange hydroperoxide absorbance. Potency, µM (top dose mostly 108 µM), without a hit: at the top dose activity change, negative = inhibition, hits mostly inhibitors. actives 1.1% (n = 580,000)
#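 Hydroperoxide product was detected by ferrous iron/xylenol orange as the 573 to 405 nm absorbance ratio. Arachidonic acid at 40 uM (final) was turned over for 30 min at room temperature by 150 nM human 12hLO, pH 7.0 Hepes buffer, after 15 min compound preincubation.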
# ELG1 repair inh – inhibitors of ELG1-dependent DNA repair in HEK293T cells; Potency, µM (highest dose often 46.1 µM), inactives show at the top dose activity change, negative = inhibition, hits mostly inhibitors; HEK293T ELG1-luciferase reporter, luminescence, 16 h; DNA damage induced by 5-fluorouridine; actives 2.3% (n = 330,000); further: nearly all actives have a fitted effect of over 55% in size
#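 DMSO vehicle served as the neutral condition. Each well held 2,000 cells given 5-fluorouridine plus compound; after 16 hr at 37 °C/5% CO2, ONE-Glo was added and luciferase measured 30 min later.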
# DT40 TDP1 no CPT – qHTS for Inhibitors of human tyrosyl-DNA phosphodiesterase 1 (TDP1): qHTS in cells in absence of CPT; DT40 Tdp1-/- hTDP1 cells, no CPT, ATP luminescence, 48 h; Potency, µM (titrated, usually from 46.2 µM), for the others: at the top dose activity change, negative = growth inhibition, hits mostly inhibitors; actives 15% (n = 420,000); AID 686978, 2013; further: nearly all actives have a fitted effect of over 55% in size
#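 Seeded 400 DT40-hTDP1 cells/well (vehicle DMSO, no 20 nM CPT); pinned compounds; ≥48 hr at 37 °C; CellTiter-Glo luminescence as viability measure.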
# RORg inh – blocks mouse ROR gamma transcriptional activity; P51450; Drosophila S2 Gal4-RORgamma UAS-luciferase reporter, 20 h; Potency, µM (top dose mostly 53.6 µM), for the others: top-dose activity change, negative = inhibition, usual class: inhibitors; actives 5.4% (n = 310,000); AID 2551; further: nearly all actives have a fitted effect of over 60% in size
# Target sequence (P51450 whole entry, looked up, the tested form may be a part): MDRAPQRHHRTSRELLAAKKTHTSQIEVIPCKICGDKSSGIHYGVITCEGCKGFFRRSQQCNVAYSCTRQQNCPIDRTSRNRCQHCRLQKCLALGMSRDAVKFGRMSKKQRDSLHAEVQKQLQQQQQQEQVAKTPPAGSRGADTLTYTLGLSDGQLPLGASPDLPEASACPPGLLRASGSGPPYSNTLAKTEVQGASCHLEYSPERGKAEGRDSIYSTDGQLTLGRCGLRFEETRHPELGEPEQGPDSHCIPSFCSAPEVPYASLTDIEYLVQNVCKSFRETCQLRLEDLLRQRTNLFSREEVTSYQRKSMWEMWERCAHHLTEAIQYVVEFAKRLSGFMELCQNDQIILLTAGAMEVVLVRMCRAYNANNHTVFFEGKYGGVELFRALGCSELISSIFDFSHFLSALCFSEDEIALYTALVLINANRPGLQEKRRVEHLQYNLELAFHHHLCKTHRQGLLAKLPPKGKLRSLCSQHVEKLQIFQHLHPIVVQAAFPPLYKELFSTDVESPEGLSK
#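 A Gal4/UAS one-hybrid system in insect cells: metallothionein-promoter Gal4–ROR gamma fusion plus Photinus luciferase reporter. Copper sulfate 700 uM final, 20 hr ambient incubation, luminescent detection after 10 min with reagent.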
# DT40 TDP1 CPT – growth inhibition of DT40 Tdp1-/-;hTDP1 cells with camptothecin (screen for TDP1 inhibitors). AID 686979. Potency, µM (highest dose often 46.2 µM), for the others: at the top dose activity change, negative = growth inhibition, most hits filed as inhibitors. chicken DT40 Tdp1-/-;hTDP1 cells + 20 nM CPT, ATP luminescence, 48 h. actives 12% (n = 420,000); further: nearly all actives have a fitted effect of over 55% in size
#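 Chicken DT40 Tdp1-/- cells stably complemented with human TDP1 were seeded at 400 cells/well in medium containing 20 nM camptothecin, exposed to pin-transferred compounds, and grown at 37 °C for at least 48 hr. Viability was read as ATP luminescence.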
# Starred values were filed as active, the others as inactive; ? = inconclusive; nt = not tested or not shown; [ ] = dose if it differs, or a comment. A selection: hits, their analogues and other compounds. The true share with any hit is near 15%. The call rests on the fitted dose curve; in most records, active means well fitted curve in the direction sought with a large enough effect; inconclusive means small, poorly fitted or top-dose-only effect, or another doubt; inactive means no such curve, though single readings can be large; an effect the other way counts as inactive or inconclusive. On the % scale 0 is the no-effect control and ±100 the full control effect; potency means the concentration at half of the fitted maximal effect.
SMILES,VP16 counter,ALOX12 inh,ELG1 repair inh,DT40 TDP1 no CPT,RORg inh,DT40 TDP1 CPT
C=CC[C@H](CC(=O)OC(C)(C)C)C(=O)OC[C@H]1CCCN1C(=O)[C@@H](CC=C)CC(=O)N(CCO)Cc1ccccc1,nt,-12%,?,21µM*,nt,18µM*
COc1ccc2c(c1)c1nnc(SCCN3CCOCC3)nc1n2C,nt,nt,nt,16µM*,nt,?
COc1cccc(C(=O)N2CCC[C@H]2c2nc(-c3ccccc3)no2)c1,nt,10%,nt,nt,nt,nt
COc1ccccc1NC(=O)C1=C(C)Nc2c(C(=O)Nc3ccccc3)cnn2C1c1ccccc1F (configuration not stated),nt,-18%,nt,nt,nt,nt
O=C(NCC(c1ccco1)N1CCc2ccccc21)C(=O)Nc1ccc(F)cc1F (configuration not stated),nt,?,?,3.3µM*,nt,4.1µM*
CN(CC(=O)NC1(C)CCS(=O)(=O)C1)Cc1ccccc1 (configuration not stated),nt,-4%,nt,nt,nt,nt
O=C(NCCc1ccccc1)c1ccc2c(c1)N(Cc1ccc(F)cc1Cl)C(=O)CS2,nt,0%,nt,-25%,nt,-27%
CCn1c2ccccc2c2cc(CNCCCN3CCOCC3)ccc21,nt,0%,-19%,16µM*,nt,21µM*
COc1cc(/C=C/c2nc(C#N)c(NCc3ccc(F)cc3)o2)cc(OC)c1OC,nt,-9%,nt,nt,nt,nt
Cc1cccc(NC(=O)C2c3ccccc3C(=O)N(CC(C)C)C23CCCC3)n1 (configuration not stated),nt,29%,nt,nt,nt,nt
O=C(c1ccccc1)N1CCN(Cc2ccccc2)CC1,-1%,?,7%,-5%,-27%,-3%
Cc1ccc(NS(=O)(=O)c2cc(OCC(N)=O)c(C)cc2Cl)cc1C,-23%,?,?,?,?,20µM*
O=C(Nc1cccc(F)c1)N1CC(Oc2ccc(-c3noc(C4CCOCC4)n3)cc2)C1,nt,18%,nt,nt,nt,nt
Cc1ccc(N2CCC3CC2c2cc(-c4ccc(C(F)(F)F)cc4)ccc23)cc1 (configuration not stated),nt,0%,nt,16µM*,nt,?
CC(C)NS(=O)(=O)c1ccc2c(c1)nc(-c1cc(C(C)(C)C)[nH]n1)n2C(C)C,nt,36%,nt,nt,nt,nt
Cc1ccc(S(=O)(=O)N2CCCCC2)cc1NC(=O)Cn1ccsc1=N,1%,37%,17%,?,31%,?
CCCc1cc(=O)n2[nH]c(-c3ccc(C)cc3)nc2n1,nt,-15%,nt,0%,nt,-16%
CCn1nccc1C(=O)N1CCC2(CC1)N(Cc1cccc(F)c1)C(=O)CS2=O (configuration not stated),nt,29%,nt,nt,nt,nt
CC1Cc2ccccc2N1C(=S)NC(=O)C1(C)CC1(Cl)Cl (configuration not stated),2.2µM*,-19%,-16%,?,0.63µM*,?
CC(=O)NC1CC2(CCN(C(C)=O)CC2)Oc2ccccc21 (configuration not stated),nt,7%[12.5 µM],nt,nt,nt,nt
NC(=S)N/N=C/c1ccccc1OC(=O)c1cc2ccccc2oc1=O,7.1µM*,-15%,?,6.5µM*,7.1µM*,?
Cc1ccc(N2CCN(S(=O)(=O)c3ccccc3Cl)CC2)cc1Cl,nt,28%,nt,nt,nt,nt
C/C(CC(=O)NC(C)(C)C)=N\NC(N)=S,?,-29%,11%,?,11µM*,?
CCCCOC(=O)c1ccc(NC(=O)CN2C(=O)NC3(CCCCCC3)C2=O)cc1,nt,5%,18%,8.2µM*,nt,10µM*
CN(N=Cc1ccccc1)C(=S)Nc1ccccc1,nt,?,nt,12µM*,nt,-76%
O=C(Nc1ccccc1)N1CCC2(CC1)SCC(=O)N2c1ccccc1,nt,31%,nt,nt,nt,nt
COC(=O)c1ccc(Nc2nc(-c3ccccc3Cl)nc3ccccc23)cc1,nt,?,nt,16µM*,nt,?

# Bioassay records from PubChem.
